Measurements: PubChem BioAssay AID1159580 (chemical genetic matrix, 2015)
In all, about 5,500 compounds went through this assay and about 2,000 (36%) were called active. Not shown: some 18% with an inconclusive outcome. Rule as the data show it: active = normalized growth mostly below about 0.91 (no sharp cut-off); inconclusive = no clear call, values can overlap the other calls; inactive = mostly above about 0.92. The list shows a part of the results.

Assay: chemical genetic growth profiling, strain panel (AID 1159580);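 also: tested at 20 µM; growth read once vehicle control cultures reached saturation at 30 °C; 1 = growth at the plate median or of vehicle wells; lower values mean less growth of the strain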
Settings: S. cerevisiae deletion strains, growth OD
[1] = locus YAL040C, strain CLN3, stronger effect = lower value
[2] = locus YCL061C, strain MRC1 (second series), stronger effect = lower value
[3] = locus YDR363W, strain ESC2, stronger effect = lower value
[4] = locus YER002W, strain NOP16, stronger effect = lower value
[5] = locus YGR078C, strain PAC10, stronger effect = lower value
[6] = locus YGR229C, strain SMI1, stronger effect = lower value
[7] = locus YMR307W, strain GAS1, stronger effect = lower value
[8] = locus YNL153C, strain GIM3, stronger effect = lower value
[9] = locus YNL175C, strain NOP13, stronger effect = lower value
[10] = locus YNL197C, strain WHI3, stronger effect = lower value
[11] = locus YNL224C, strain SQS1, stronger effect = lower value
[12] = locus YOR083W, strain WHI5 (second series), stronger effect = lower value
[13] = locus YMR263W, strain SAP30, stronger effect = lower value
[14] = locus YNL128W, strain TEP1, stronger effect = lower value
[15] = locus YNL322C, strain KRE1, stronger effect = lower value
[16] = locus YPL241C, strain CIN2, stronger effect = lower value
[17] = locus YJR075W, strain HOC1, stronger effect = lower value

Measured: normalized growth

NC(=O)C1=CN(C2OC(COP(=O)(O)OP(=O)(O)OC[C@H]3O[C@@H](n4cnc5c(N)ncnc54)C(OP(=O)(O)O)[C@H]3O)C(O)C2O)C=CC1 (stereo partly drawn)
inactive: [1] 0.989 | [2] 0.997 | [3] 0.976 | [4] 0.977 | [5] 0.979 | [6] 1 | [7] 1 | [8] 1.02 | [9] 0.98 | [10] 0.986 | [11] 1 | [12] 0.991

CCCN1CCC[C@H](c2cccc(O)c2)C1
inactive: [1] 1 | [2] 0.999 | [3] 1.03 | [4] 0.988 | [5] 1.01 | [6] 1 | [13] 0.993 | [7] 0.992 | [14] 1.01 | [8] 1.18 | [9] 0.995 | [10] 1.01 | [11] 1 | [15] 1 | [12] 1 | locus YPL055C, strain LGE1, stronger effect = lower value 0.994 | [16] 1.01

CCCN1CCC[C@@H](c2cccc(C#N)c2)C1
inactive: locus YAL013W, strain DEP1, stronger effect = lower value 1.01 | [1] 0.986 | [2] 1.01 | locus YDR150W, strain NUM1, stronger effect = lower value 0.994 | [3] 1.04 | [4] 0.989 | [6] 1.04 | [17] 1 | [13] 1.01 | [9] 0.993 | [10] 1.04 | [11] 1.01 | [15] 1 | [12] 0.978

CCCN1CCC[C@@H](c2cccc(O)c2)C1
active: [10] 0.446
inactive: [1] 0.98 | [2] 1 | [3] 1.03 | [4] 0.983 | [5] 0.984 | [6] 0.999 | [17] 1 | [13] 1 | [7] 0.996 | [14] 0.999 | [9] 1.01 | [11] 0.993 | [12] 1.01 | [16] 0.999

NCCc1c[nH]c2ccc(C(N)=O)cc12
inactive: [1] 1.1 | [2] 1 | [3] 1.01 | [4] 1.01 | [5] 1.02 | [7] 1 | [8] 1.01 | [9] 1.01 | [10] 1.02 | [11] 0.997 | [12] 1.02 | [16] 1

O=c1cc(-c2ccccc2O)oc2cc(O)ccc12
inactive: locus YAL021C, strain ccr4, stronger effect = lower value 1.05 | locus YAL026C, strain drs2, stronger effect = lower value 0.977 | locus YAL030W, strain snc1, stronger effect = lower value 0.985 | locus YBL061C, strain skt5, stronger effect = lower value 0.976 | locus YBR009C, strain hhf1, stronger effect = lower value 0.979 | locus YBR023C, strain chs3, stronger effect = lower value 1 | locus YBR171W, strain sec66, stronger effect = lower value 0.951 | locus YBR231C, strain swc5, stronger effect = lower value 0.956 | locus YBR279W, strain paf1, stronger effect = lower value 0.996 | locus YCL011C, strain gbp2, stronger effect = lower value 0.977 | locus YCL016C, strain dcc1, stronger effect = lower value 1.02 | locus YCL069W, strain vba3, stronger effect = lower value 0.97 | locus YCR088W, strain abp1, stronger effect = lower value 0.956 | locus YDL005C, strain med2, stronger effect = lower value 0.956 | locus YDL040C, strain nat1, stronger effect = lower value 0.967 | locus YDR001C, strain nth1, stronger effect = lower value 0.978 | locus YDR069C, strain doa4, stronger effect = lower value 0.95 | locus YDR137W, strain rgp1, stronger effect = lower value 0.958 | locus YDR159W, strain sac3, stronger effect = lower value 0.91 | locus YDR195W, strain ref2 0.962 | locus YDR297W, strain sur2, stronger effect = lower value 0.964 | locus YDR334W, strain swr1, stronger effect = lower value 0.973 | locus YDR335W, strain msn5, stronger effect = lower value 0.979 | locus YDR392W, strain spt3, stronger effect = lower value 0.92 | locus YEL003W, strain gim4, stronger effect = lower value 0.968 | locus YEL037C, strain rad23, stronger effect = lower value 0.962 | locus YEL061C, strain CIN8 (second series), stronger effect = lower value 0.963 | locus YER015W, strain faa2, stronger effect = lower value 0.974 | locus YER016W, strain bim1, stronger effect = lower value 0.973 | locus YER111C, strain swi4, stronger effect = lower value 0.951 | locus YER155C, strain BEM2 (second series), stronger effect = lower value 0.955 | locus YFR010W, strain ubp6, stronger effect = lower value 0.952 | locus YGL167C, strain pmr1, stronger effect = lower value 0.972 | locus YGL173C, strain kem1, stronger effect = lower value 0.95 | locus YGL227W, strain vid30, stronger effect = lower value 0.964 | locus YGL240W, strain doc1, stronger effect = lower value 0.963 | locus YGL253W, strain hxk2, stronger effect = lower value 0.932 | locus YHR013C, strain ard1, stronger effect = lower value 0.952 | locus YHR027C, strain rpn1, stronger effect = lower value 0.965 | locus YHR030C, strain SLT2, stronger effect = lower value 0.978 | locus YHR079C, strain IRE1, stronger effect = lower value 0.987 | locus YHR142W, strain chs7, stronger effect = lower value 0.965 | locus YJL092W, strain hpr5, stronger effect = lower value 0.954 | locus YJL095W, strain BCK1 (second series), stronger effect = lower value 0.994 | locus YJL095W, strain BCK1, stronger effect = lower value 0.997 | locus YJL115W, strain asf1, stronger effect = lower value 0.97 | locus YJL129C, strain trk1, stronger effect = lower value 0.945 | locus YJL154C, strain vps35, stronger effect = lower value 0.979 | locus YJL164C, strain tpk1, stronger effect = lower value 0.992 | locus YJL166W, strain qcr8, stronger effect = lower value 0.966 | locus YJR066W, strain TOR1, stronger effect = lower value 0.929 | locus YKL160W, strain elf1, stronger effect = lower value 1.03 | locus YKR026C, strain gcn3, stronger effect = lower value 0.972 | locus YKR091W, strain srl3, stronger effect = lower value 0.982 | locus YLL001W, strain dnm1, stronger effect = lower value 0.987 | locus YLL026W, stronger effect = lower value 0.969 | locus YLL041C, strain sdh2, stronger effect = lower value 0.977 | locus YLR027C, strain aat2, stronger effect = lower value 0.998 | locus YLR113W, strain HOG1, stronger effect = lower value 1 | locus YLR221C, strain rsa3, stronger effect = lower value 0.938 | locus YLR258W, strain gsy2, stronger effect = lower value 0.994 | locus YLR262C, strain YPT6 (second series), stronger effect = lower value 0.968 | locus YLR320W, strain mms22, stronger effect = lower value 0.95 | locus YLR342W, strain FKS1, stronger effect = lower value 0.974 | locus YLR357W, strain rsc2, stronger effect = lower value 0.978 | locus YLR370C, strain arc18, stronger effect = lower value 0.966 | locus YLR384C, strain iki3, stronger effect = lower value 0.959 | locus YML120C, strain ndi1, stronger effect = lower value 0.996 | locus YMR058W, strain fet3, stronger effect = lower value 0.981 | locus YMR125W, strain sto1, stronger effect = lower value 0.977 | locus YMR129W, stronger effect = lower value 0.987 | locus YMR205C, strain PFK2, stronger effect = lower value 0.996 | locus YMR231W, strain pep5, stronger effect = lower value 0.966 | locus YNL071W, strain lat1, stronger effect = lower value 0.991 | locus YNL183C, strain NPR1, stronger effect = lower value 0.909 | locus YNL209W, strain ssb2, stronger effect = lower value 0.996 | locus YNL248C, strain rpa49, stronger effect = lower value 0.969 | locus YNL322C, strain KRE1 (second series), stronger effect = lower value 0.974 | locus YNR049C, strain mso1, stronger effect = lower value 0.979 | locus YOR001W, strain rrp6, stronger effect = lower value 0.899 | locus YOR070C, strain gyp1, stronger effect = lower value 0.978 | locus YOR080W, strain dia2, stronger effect = lower value 0.972 | locus YOR083W, strain WHI5, stronger effect = lower value 1.03 | locus YOR106W, strain vam3, stronger effect = lower value 0.989 | locus YOR231W, strain MKK1, stronger effect = lower value 0.989 | locus YOR265W, strain rbl2, stronger effect = lower value 0.97 | locus YOR270C, strain vph1, stronger effect = lower value 0.916 | locus YOR290C, strain snf2, stronger effect = lower value 1.02 | locus YPL051W, strain arl3, stronger effect = lower value 0.975 | locus YPL078C, strain atp4, stronger effect = lower value 1.05 | locus YPL106C, strain sse1, stronger effect = lower value 0.984 | locus YPL240C, strain hsp82, stronger effect = lower value 0.971 | locus YPL256C, strain CLN2, stronger effect = lower value 0.95
